# PubChem BioAssay
# “And” between values parts separate entries of the source, which are not always exact repeats. Equal entries are not always repeated. Records with an inconclusive call do not appear. The source made the active and inactive calls. Unless noted, the rule behind the calls is not given here.
# Key:
# [1] = yeast TOR pathway RPL19A-GFP modulators, primary screen, cell-based, S. cerevisiae, multiplex flow cytometry (AID 1862; in the data active = percent of DMSO control GFP below about 86%;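 note: lower values mimic rapamycin by blocking the RPL19A rise seen in DMSO cells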); settings: S. cerevisiae RPL19A-GFP strain, flow cytometry fluorescence, 3 h; at 10 µM; stronger effect = lower value
# [2] = modulators of MEP2-GFP levels in yeast, primary screen, S. cerevisiae, multiplex flow cytometry (AID 1867;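 active = GFP response, as percent of the DMSO control, above the screen-wide mean plus 3 SD, about 139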;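 note: median GFP channel fluorescence of barcode-gated MEP2-GFP cells measured by flow cytometry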); settings: S. cerevisiae MEP2-GFP strain, 3 h, at 10 µM, stronger effect = higher value
# [3] = modulators of CIT2-GFP expression in yeast, primary screen, S. cerevisiae, GFP fusion, multiplex flow cytometry (AID 1870;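 active = percent response above a set limit, the screen-wide mean plus 3 SD, cut at about 130% in these data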;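 note: barcoded CIT2-GFP strain pooled with four other GFP strains with rapamycin as positive control; median GFP fluorescence per well over plate mean of DMSO wells so 100% = DMSO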); settings: 3 h, at 10 µM, stronger effect = higher value
# [4] = modulators of LAP4-GFP expression in yeast, primary screen, S. cerevisiae, multiplex flow cytometry (AID 1873;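 active = GFP signal, as percent of the solvent control, above the screen mean plus 3 SD, about 149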); settings: 3 h, at 10 µM, stronger effect = higher value
# [5] = inhibitors of CD8+ T cell-vesicle binding, pilot screen, LFA-1/ICAM-1 modulator project, MLPCN validation set, flow cytometry (AID 2523;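 active = response below a set limit, under 55% cells CD8-positive and vesicle-bound, and CD8 cells' 90th-percentile brightness under 279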;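 for vesicle binding response: mean PE anti-B7-1 fluorescence of CD8+ cells relative to row control; 100% = QL9-loaded vesicles with DMSO vehicle in the same plate row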); settings: 2C mouse CD8+ T cells, at 7 µM, stronger effect = lower value; double positive events: measured here: CD8+/vesicle+ event percentage
# [6] = biological target: Integrin beta-1 (Homo sapiens) + Integrin alpha-4 (Homo sapiens) (UniProt P13612+P05556); test: inhibition of HUTS-21 binding to VLA-4, pilot screen, VLA-4 allosteric modulator project, U937 cells, HUTS-21 mAb, flow cytometry, validation set (AID 2674;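 active = inhibition above 50%, about 3 SD of the validation set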;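 note: antibody binding induced by the VLA-4 ligand LDV present at three times its Kd; 0% = LDV ligand with antibody and no compound and 100% = antibody without LDV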); settings: HUTS-21 LIBS mAb binding, at 6.7 µM, stronger effect = higher value
# Integrin beta-1 (Homo sapiens) + Integrin alpha-4 (Homo sapiens), sequence (P05556 whole entry, looked up): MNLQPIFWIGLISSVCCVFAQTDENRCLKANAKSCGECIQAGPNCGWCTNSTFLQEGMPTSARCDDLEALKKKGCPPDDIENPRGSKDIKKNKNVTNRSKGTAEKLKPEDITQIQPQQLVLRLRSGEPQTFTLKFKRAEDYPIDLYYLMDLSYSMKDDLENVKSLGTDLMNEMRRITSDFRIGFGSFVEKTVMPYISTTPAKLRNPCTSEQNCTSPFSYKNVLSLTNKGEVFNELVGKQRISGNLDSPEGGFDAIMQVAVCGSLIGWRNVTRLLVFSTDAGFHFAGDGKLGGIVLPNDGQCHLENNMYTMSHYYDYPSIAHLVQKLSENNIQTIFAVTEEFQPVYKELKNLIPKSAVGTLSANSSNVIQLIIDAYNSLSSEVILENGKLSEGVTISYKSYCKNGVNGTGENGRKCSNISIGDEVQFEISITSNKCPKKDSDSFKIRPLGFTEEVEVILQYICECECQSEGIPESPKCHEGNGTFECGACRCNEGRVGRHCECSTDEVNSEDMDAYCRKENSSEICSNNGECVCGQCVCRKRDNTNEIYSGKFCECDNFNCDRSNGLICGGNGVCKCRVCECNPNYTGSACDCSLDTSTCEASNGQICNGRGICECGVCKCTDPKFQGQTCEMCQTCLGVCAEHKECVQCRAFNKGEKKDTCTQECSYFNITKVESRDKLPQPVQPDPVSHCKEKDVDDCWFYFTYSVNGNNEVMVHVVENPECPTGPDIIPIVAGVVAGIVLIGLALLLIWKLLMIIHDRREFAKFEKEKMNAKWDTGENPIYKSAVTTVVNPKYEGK
# Integrin beta-1 (Homo sapiens) + Integrin alpha-4 (Homo sapiens), sequence (P13612 whole entry, looked up): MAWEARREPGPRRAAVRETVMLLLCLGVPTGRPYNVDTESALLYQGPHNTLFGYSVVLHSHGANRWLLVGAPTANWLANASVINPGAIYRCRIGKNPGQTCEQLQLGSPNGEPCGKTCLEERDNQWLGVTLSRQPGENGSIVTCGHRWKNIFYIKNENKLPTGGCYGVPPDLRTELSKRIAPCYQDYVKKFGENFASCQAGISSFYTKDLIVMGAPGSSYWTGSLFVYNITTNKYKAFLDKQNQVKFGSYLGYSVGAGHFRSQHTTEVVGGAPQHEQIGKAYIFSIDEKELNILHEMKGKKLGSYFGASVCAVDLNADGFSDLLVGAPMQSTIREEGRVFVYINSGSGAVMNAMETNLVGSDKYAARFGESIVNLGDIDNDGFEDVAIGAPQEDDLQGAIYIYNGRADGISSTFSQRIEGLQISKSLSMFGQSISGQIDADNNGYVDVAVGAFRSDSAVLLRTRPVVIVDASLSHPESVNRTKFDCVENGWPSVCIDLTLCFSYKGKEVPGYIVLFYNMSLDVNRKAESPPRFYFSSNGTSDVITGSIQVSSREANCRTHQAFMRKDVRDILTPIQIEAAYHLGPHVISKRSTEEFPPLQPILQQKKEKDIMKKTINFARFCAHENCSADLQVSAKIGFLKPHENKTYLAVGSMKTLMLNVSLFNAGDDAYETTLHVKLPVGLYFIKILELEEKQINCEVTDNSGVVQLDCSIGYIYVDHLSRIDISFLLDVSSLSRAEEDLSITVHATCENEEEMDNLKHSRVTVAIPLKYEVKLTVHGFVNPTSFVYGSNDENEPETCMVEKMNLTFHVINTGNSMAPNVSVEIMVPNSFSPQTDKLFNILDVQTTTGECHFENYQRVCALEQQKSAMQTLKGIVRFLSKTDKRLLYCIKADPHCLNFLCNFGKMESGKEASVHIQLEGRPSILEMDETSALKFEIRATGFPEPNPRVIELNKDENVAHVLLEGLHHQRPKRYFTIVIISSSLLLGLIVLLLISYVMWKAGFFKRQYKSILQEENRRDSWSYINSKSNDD
# [7] = superoxide lowering in aged yeast cells, pilot screen, validation compound set (AID 2706;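 active = superoxide response below 65% of plate, a cut near 3 SD across the whole screen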;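 note: yeast exposed to compound for one week at 30 degrees C before staining; 100% = mean of all compound wells on the same plate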); settings: S. cerevisiae aging, superoxide DHE fluorescence; at 10 µM; stronger effect = lower value
# [8] = biological target: Beta-adrenergic receptor kinase 1 (Homo sapiens) (UniProt P25098); test: GRK2 binders displacing RNA aptamer, biochemical, validation, human GRK2, bead flow cytometry (AID 488806;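 active = aptamer binding inhibition above 30%, about 3 SD of noise from non-fluorescent compounds; inactive = inhibition at or below 30%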); settings: bead-bound GRK2, FAM-aptamer displacement, at 10 µM, stronger effect = higher value
# Beta-adrenergic receptor kinase 1 (Homo sapiens), sequence (P25098 whole entry, looked up): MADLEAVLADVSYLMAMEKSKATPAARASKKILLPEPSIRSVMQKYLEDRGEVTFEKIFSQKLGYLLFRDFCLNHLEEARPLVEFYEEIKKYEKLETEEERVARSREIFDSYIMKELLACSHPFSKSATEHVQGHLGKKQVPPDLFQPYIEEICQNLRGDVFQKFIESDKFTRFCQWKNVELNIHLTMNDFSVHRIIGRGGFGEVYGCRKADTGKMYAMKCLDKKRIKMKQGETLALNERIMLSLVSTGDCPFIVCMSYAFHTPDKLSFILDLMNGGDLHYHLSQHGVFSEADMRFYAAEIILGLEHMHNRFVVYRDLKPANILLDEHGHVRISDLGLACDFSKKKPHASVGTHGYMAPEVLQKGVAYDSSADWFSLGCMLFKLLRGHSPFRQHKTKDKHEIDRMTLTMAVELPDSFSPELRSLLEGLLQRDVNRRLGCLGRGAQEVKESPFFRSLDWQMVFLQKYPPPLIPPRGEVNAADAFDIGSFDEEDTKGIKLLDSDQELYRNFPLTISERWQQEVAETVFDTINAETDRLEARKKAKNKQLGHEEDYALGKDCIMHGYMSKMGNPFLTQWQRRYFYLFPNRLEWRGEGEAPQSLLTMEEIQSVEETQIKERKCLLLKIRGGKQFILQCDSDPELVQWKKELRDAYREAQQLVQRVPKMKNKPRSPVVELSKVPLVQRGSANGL
# [9] = biological target: AP-2 complex subunit beta (Homo sapiens) (UniProt P63010); test: inhibitors of arrestin peptide binding to AP2, pilot screen, biochemical, validation set, GST-AP2 beads, flow cytometry (AID 504541;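 active = inhibition above 54%, about 3 SD of non-fluorescent compounds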;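 note: AP2 carries R879A mutation and is captured from E. coli lysate; bead-bound FITC arrestin peptide fluorescence measuring arrestin peptide binding to AP2; 0% = DMSO wells and 100% = excess unlabeled arrestin peptide control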); settings: FITC arrestin peptide, at 10 µM, stronger effect = higher value
# [10] = yeast V-ATPase proton transport modulators, S. cerevisiae, pHLuorin, HTS validation (AID 504600; in the data active = response above about 15%;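 note: plate controls were DMSO for no effect and reference compound for full effect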); settings: S. cerevisiae pHLuorin cytosolic pH, at 10 µM, stronger effect = higher value
# [11] = system: anti-desmoglein-3 scFv antibody binding to human DSG3; test: inhibitors of anti-DSG3 scFv binding to DSG3, pilot screen, biochemical, validation compound set, bead-based, flow cytometry (AID 588368;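 active = binding below the plate cutoff, the plate median minus 3 SD, with a reading above zero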;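 note: signal is the median channel fluorescence of bead-bound GFP antibody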); settings: Protein G beads, DSG3-Fc, scFv-GFP binding, at 10 µM, stronger effect = lower value
# [12] = system: Botulinum neurotoxin type F light chain protease (Clostridium botulinum); test: Botulinum neurotoxin type F light chain protease inhibition, multiplex microsphere flow cytometry, validation set (AID 588459); settings: multiplex microsphere protease substrate cleavage assay, at 10 µM, stronger effect = higher value
# [13] = biological target: Botulinum neurotoxin type A (Clostridium botulinum) (UniProt P0DPI0); test: BoNT/A light chain protease inhibitors, biochemical, multiplex microsphere flow cytometry, validation set (AID 588460); settings: at 10 µM, stronger effect = higher value
# Botulinum neurotoxin type A (Clostridium botulinum), sequence (P0DPI0 whole entry, looked up): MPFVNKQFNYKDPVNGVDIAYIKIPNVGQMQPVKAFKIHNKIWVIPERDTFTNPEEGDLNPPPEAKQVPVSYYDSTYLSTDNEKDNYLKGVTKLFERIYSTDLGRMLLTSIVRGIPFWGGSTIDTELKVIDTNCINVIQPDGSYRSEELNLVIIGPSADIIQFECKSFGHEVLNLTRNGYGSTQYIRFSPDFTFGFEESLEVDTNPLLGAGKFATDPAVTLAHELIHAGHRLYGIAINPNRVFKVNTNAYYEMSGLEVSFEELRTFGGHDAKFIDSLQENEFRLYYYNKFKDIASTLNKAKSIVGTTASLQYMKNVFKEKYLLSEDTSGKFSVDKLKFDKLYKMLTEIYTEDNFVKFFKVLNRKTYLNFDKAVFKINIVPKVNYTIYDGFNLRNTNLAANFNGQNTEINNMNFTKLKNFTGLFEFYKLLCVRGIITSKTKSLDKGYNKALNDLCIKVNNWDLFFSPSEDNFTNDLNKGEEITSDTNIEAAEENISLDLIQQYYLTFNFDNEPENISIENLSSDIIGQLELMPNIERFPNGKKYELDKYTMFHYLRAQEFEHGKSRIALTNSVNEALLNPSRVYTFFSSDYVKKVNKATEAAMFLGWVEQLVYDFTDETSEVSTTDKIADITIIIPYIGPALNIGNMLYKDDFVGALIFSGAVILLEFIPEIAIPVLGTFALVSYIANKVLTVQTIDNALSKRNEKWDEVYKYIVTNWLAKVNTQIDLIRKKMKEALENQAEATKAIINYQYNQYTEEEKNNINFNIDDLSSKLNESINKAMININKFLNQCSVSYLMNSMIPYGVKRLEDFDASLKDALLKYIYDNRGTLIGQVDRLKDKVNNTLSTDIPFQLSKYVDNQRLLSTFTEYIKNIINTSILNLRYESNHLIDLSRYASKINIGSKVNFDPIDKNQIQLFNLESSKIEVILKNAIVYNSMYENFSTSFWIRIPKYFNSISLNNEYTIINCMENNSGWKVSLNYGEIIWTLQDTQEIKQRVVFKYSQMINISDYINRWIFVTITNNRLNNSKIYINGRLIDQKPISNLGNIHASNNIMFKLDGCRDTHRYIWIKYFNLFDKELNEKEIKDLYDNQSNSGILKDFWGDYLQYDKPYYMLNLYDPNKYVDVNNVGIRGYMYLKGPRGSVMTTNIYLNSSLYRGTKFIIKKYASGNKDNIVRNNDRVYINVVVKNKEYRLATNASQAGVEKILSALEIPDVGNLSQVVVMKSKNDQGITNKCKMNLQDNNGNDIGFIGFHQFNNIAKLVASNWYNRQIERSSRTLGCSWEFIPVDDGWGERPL
# [14] = biological target: Lethal factor (Bacillus anthracis) (UniProt P15917); test: Lethal factor protease inhibitors, Bacillus anthracis, multiplex microsphere cleavage assay, validation set (AID 588461); settings: flow cytometry, at 10 µM, stronger effect = higher value
# [15] = inhibitors of fungal efflux pumps CDR1, CDR2, MDR1, pilot screen, validation compound set, multiplex, phenotypic (AID 588506;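 active = efflux inhibition above 0.42, the validation set average plus 4 SD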;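 note: Nile Red retained in cells so higher fluorescence means more efflux inhibition; 0 = negative control wells and 1 = enniatin B 25 µM full block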); settings: S. cerevisiae pump-expressing triplex, Nile Red efflux flow cytometry; at 10 µM; stronger effect = higher value
# [16] = biological target: ATP-binding cassette sub-family B member 6 (Homo sapiens) (UniProt Q9NP58); test: ABCB6 transporter inhibitors, pilot screen, K562-ABCB6 cells, flow cytometry, validation set (AID 588550;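 active = inhibition above the screen-wide mean plus 3 SD, about 51%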;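 note: 0% = DMSO wells and 100% = benzethonium chloride 70 µM positive control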); settings: K562-ABCB6 porphyrin accumulation, 1 h, at 10 µM, stronger effect = higher value
# ATP-binding cassette sub-family B member 6 (Homo sapiens), sequence (Q9NP58 whole entry, looked up): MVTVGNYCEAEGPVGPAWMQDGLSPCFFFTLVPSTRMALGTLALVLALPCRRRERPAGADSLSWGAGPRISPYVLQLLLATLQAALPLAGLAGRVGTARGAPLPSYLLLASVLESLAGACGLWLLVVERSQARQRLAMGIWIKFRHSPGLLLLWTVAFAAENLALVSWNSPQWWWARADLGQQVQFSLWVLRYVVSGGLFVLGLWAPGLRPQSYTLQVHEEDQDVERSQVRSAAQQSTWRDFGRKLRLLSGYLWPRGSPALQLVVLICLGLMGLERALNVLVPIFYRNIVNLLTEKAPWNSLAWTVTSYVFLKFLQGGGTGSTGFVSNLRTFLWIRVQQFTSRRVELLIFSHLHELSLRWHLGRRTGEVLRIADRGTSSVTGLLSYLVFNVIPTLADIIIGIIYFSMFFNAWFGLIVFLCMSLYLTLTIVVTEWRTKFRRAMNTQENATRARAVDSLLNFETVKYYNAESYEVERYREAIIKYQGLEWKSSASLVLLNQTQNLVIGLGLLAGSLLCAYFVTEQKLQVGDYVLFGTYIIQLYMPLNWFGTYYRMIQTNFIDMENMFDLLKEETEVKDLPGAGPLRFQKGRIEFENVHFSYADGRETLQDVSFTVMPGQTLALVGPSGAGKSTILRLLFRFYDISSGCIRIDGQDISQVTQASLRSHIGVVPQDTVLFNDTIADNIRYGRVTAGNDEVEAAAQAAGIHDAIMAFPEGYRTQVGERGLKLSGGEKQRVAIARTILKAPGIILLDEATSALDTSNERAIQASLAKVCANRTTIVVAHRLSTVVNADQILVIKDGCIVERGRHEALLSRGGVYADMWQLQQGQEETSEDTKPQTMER
# [17] = promoters of myeloid differentiation in arrested cells, primary screen, cell-based, GFP/MAC1 double positive, flow cytometry, validation set (AID 588685;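 active = differentiation response of at least 50%, scaled between solvent and reference control, from cells with both markers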;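 note: compound exposure lasts four days before antibody staining and flow analysis; 0% = DMSO wells and 100% = 5 µM fulvestrant positive control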); settings: ER-HoxA9 marrow cells, stronger effect = higher value
SMILES,percent of DMSO control GFP [1],GFP response vs DMSO [2],percent response of DMSO control [3],GFP response vs DMSO [4],double positive events [5],vesicle binding response [5],inhibition [6],superoxide response (% of plate) [7],aptamer binding inhibition [8],inhibition [9],response [10],binding (% of control) [11],inhibition [12],inhibition [13],inhibition [14],efflux inhibition (fraction of control) [15],inhibition [16],differentiation response [17]
CN(C)[C@@H]1C(=O)C(C(N)=O)=C(O)[C@@]2(O)C(=O)C3=C(O)c4c(O)cccc4[C@@](C)(O)[C@H]3[C@H](O)[C@@H]12,102% (inactive),98.9% (inactive),105% (inactive),97.4% (inactive),56.9%,155% (inactive),6.29% (inactive),99.8% (inactive),26% (inactive),34.2% (inactive),4.02% (inactive),87.9% (inactive),-9.4% (inactive),-5.3% (inactive),-12.6% (inactive),-0.31 (inactive),3% (inactive),-18% (inactive)
CC(=O)C1=C(C)OC(N)=C(C(=O)OC(C)C)C12C(=O)Nc1ccccc12 (stereo not given),102% (inactive),105% (inactive),103% (inactive),99.4% (inactive),56.3%,194% (inactive),0.69% (inactive),103% (inactive),0% (inactive),0.23% (inactive),-0.91% (inactive),93.8% (inactive),-2.3% (inactive),-0.1% (inactive),-1.4% (inactive),0.1 (inactive),8% (inactive),-18% (inactive)
COc1ccc(Cc2nccc3cc(OC)c(OC)cc23)cc1OC,101% (inactive),96.7% (inactive),94.9% (inactive),98.7% (inactive),59.9%,146% (inactive),,96% (inactive),4% (inactive),-1.6% (inactive),-0.83% (inactive),108% (inactive),1.7% (inactive),0.2% (inactive),3.7% (inactive),0.49 (active),4% (inactive),6.49% (inactive)
C[N+]1(C)[C@@H]2CC(OC(=O)[C@H](CO)c3ccccc3)C[C@H]1[C@@H]1O[C@@H]12 (stereo not given in full),97.8% (inactive) and 102% (inactive),104% (inactive) and 114% (inactive),99.7% (inactive) and 92% (inactive),94.8% (inactive) and 112% (inactive),62.3% and 61.3%,109% (inactive) and 5740% (inactive),12.3% (inactive) and -9.98% (inactive),103% (inactive) and 114% (inactive),-1% (inactive) and 1% (inactive),5.6% (inactive) and -2.35% (inactive),3.4% (inactive) and -1.88% (inactive),99.6% (inactive) and 101% (inactive),-3.5% (inactive) and 1.5% (inactive),-1.8% (inactive) and 0.7% (inactive),-5.6% (inactive) and 13.1% (inactive),,-8% (inactive) and 5% (inactive),-6.03% (inactive) and -15.2% (inactive)
C[C@H]1CCC/C=C/C2C[C@H](O)CC2[C@H](O)/C=C/C(=O)O1 (stereo not given in full),106% (inactive),111% (inactive),99.7% (inactive),100% (inactive),62.5%,166% (inactive),0.25% (inactive),92.8% (inactive),1% (inactive),,-4.42% (inactive),85.8% (inactive),4% (inactive),-0.8% (inactive),2.7% (inactive),0.31 (inactive),17% (inactive),32% (inactive)
CC(Cc1ccccc1)NCC(=O)Nc1cc(N(C)C)nc2ccccc12 (stereo not given),101% (inactive),107% (inactive),93.9% (inactive),105% (inactive),52.9%,191% (inactive),-40.4% (inactive),93.7% (inactive),5% (inactive),-8.4% (inactive),-1.24% (inactive),99.3% (inactive),11.6% (inactive),6.4% (inactive),0.6% (inactive),-0.31 (inactive),8% (inactive),-18% (inactive)
Cc1cccc(C)c1NC1=NCCCS1,94.7% (inactive),104% (inactive),94.9% (inactive),91.3% (inactive),62.8%,180% (inactive),13.8% (inactive),97.2% (inactive),2% (inactive),15.3% (inactive),1.52% (inactive),102% (inactive),-2.3% (inactive),-0.6% (inactive),1.9% (inactive),0.18 (inactive),5% (inactive),-9.89% (inactive)
CN[C@H](C)[C@H](O)c1ccccc1,90.2% (inactive),131% (inactive),102% (inactive),87.5% (inactive),53.3%,176% (inactive),8.4% (inactive),97.6% (inactive),4% (inactive),39.6% (inactive),-4.76% (inactive),102% (inactive),,,,0.27 (inactive),5% (inactive),-0.82% (inactive)
C[C@@H]1O[C@@H](O[C@H]2C[C@@H](O)[C@]3(CO)[C@H]4[C@H](O)C[C@]5(C)[C@@H](C6=CC(=O)OC6)CC[C@]5(O)[C@@H]4CC[C@]3(O)C2)[C@H](O)[C@H](O)[C@H]1O,108% (inactive),104% (inactive),102% (inactive),107% (inactive),69%,183% (inactive),1.44% (inactive),103% (inactive),7% (inactive),-1.72% (inactive),0.97% (inactive),101% (inactive),0.6% (inactive),-0.5% (inactive),0.4% (inactive),,4% (inactive),1.91% (inactive)
